Measured values taken from PubChem BioAssay (Tox21).
“And” between values parts separate entries of the source, which are not always exact repeats. Identical values can stand only once. Inconclusive results are not listed. Entries that show only a call come without a potency. Values without a mark were called inactive. The source made the active and inactive calls. The call rests on the fitted dose curve; in most records, active means well fitted curve in the direction sought with a large enough effect in the repeat runs; inconclusive means weak or mixed curves; inactive means no such curve, though single readings can be large; an effect the other way counts as inactive or inconclusive.

Legend:
[1] = biological target: Cytochrome P450 2C9 (Homo sapiens) (UniProt P11712); experiment: Cytochrome P450 Family 2 Subfamily C Member 9 (CYP2C9) small molecule antagonists: luciferase reporter qHTS assay (AID 1671198); conditions: P450-Glo CYP2C9 enzyme assay, luciferin luminescence; series mostly up to 115 µM
Outline: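 CYP2C9 activity was measured with a P450-Glo proluciferin substrate. Enzyme–substrate mix was held with compound for 10 min at room temperature, then NADPH regeneration solution was added for 1 h at 37C. Luciferin product was read as luminescence.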

[2] = biological target: Cytochrome P450 1A2 (Homo sapiens) (UniProt P05177); experiment: Cytochrome P450 Family 1 Subfamily A Member 2 (CYP1A2) small molecule antagonists: luciferase reporter qHTS assay (AID 1671199); conditions: P450-Glo CYP1A2 enzyme, luciferin luminescence, 1 h; series mostly up to 115 µM
Outline: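 Luminescence from luciferin formed by CYP1A2 from a proluciferin substrate, read 20 min after detection reagent. Compound was pre-incubated 10 min with enzyme-substrate, and reaction started with NADPH regeneration solution for 1 h at room temperature; furafylline control.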

[3] = biological target: Voltage-gated inwardly rectifying potassium channel KCNH2 (Homo sapiens) (UniProt Q12809); experiment: Human Ether-a-go-go-Related Gene (hERG) channel small molecule antagonists: fluorescence cell-based qHTS assay (AID 1671200); conditions: hERG-U2OS cells, FluxOR thallium flux fluorescence; series mostly up to 76.8 µM;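 on activity change, negative = inhibition: hERG-expressing U2OS cells given a thallium stimulus after FluxOR II dye loading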
Outline: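 Measured: Tl+ flux via fluorescence (480/540 nm) in hERG-expressing U2OS cells after 1 h dye loading at room temperature.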

[4] = biological target: Cytochrome P450 3A4 (Homo sapiens) (UniProt P08684); experiment: Cytochrome P450 Family 3 Subfamily A Member 4 (CYP3A4) small molecule antagonists: luciferase reporter qHTS assay (AID 1671201); conditions: P450-Glo CYP3A4 enzyme, luciferin luminescence, 1 h; series mostly up to 115 µM
Outline: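 Setup: enzyme-substrate mix, compound pin transfer, 10 min RT. Reaction: NADPH regeneration solution, 1 h RT. Readout: detection reagent stops turnover, luminescence measured after 20 min, expressed in relative luminescence units.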
Further: nearly all actives have a fitted effect of over 50% in size.
Potency means the concentration at half of the fitted maximal effect.

Chain of Voltage-gated inwardly rectifying potassium channel KCNH2 (Homo sapiens) (Q12809 whole entry, looked up): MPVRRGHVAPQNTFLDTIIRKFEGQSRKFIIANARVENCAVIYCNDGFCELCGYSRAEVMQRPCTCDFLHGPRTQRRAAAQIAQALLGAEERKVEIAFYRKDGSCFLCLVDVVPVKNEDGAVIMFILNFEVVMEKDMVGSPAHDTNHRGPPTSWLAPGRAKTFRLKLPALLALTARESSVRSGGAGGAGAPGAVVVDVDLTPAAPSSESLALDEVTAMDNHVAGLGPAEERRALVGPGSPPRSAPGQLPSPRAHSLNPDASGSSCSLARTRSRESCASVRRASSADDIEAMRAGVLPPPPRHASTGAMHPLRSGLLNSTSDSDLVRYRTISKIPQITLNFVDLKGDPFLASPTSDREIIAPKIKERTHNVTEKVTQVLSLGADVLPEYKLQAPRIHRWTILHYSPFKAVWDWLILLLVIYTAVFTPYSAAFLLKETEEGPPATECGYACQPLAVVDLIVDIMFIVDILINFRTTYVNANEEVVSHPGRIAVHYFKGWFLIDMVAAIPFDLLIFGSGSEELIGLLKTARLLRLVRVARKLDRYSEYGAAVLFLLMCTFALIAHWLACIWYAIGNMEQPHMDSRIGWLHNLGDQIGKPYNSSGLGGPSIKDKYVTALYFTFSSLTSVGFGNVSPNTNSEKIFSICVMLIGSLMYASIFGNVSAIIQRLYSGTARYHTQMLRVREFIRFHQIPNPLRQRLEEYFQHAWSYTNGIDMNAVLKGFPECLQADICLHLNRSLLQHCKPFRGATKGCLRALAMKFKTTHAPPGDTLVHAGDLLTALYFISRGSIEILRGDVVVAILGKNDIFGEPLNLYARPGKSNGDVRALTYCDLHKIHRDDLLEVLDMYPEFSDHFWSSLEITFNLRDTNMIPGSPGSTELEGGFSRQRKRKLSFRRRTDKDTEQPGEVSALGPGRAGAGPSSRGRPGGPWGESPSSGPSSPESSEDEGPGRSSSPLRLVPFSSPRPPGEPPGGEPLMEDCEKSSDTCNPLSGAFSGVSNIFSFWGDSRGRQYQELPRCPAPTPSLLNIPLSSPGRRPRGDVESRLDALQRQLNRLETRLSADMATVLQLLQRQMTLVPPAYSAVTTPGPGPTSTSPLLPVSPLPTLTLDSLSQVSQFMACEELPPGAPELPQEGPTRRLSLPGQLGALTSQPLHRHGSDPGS
Chain of Cytochrome P450 1A2 (Homo sapiens) (P05177 whole entry, looked up): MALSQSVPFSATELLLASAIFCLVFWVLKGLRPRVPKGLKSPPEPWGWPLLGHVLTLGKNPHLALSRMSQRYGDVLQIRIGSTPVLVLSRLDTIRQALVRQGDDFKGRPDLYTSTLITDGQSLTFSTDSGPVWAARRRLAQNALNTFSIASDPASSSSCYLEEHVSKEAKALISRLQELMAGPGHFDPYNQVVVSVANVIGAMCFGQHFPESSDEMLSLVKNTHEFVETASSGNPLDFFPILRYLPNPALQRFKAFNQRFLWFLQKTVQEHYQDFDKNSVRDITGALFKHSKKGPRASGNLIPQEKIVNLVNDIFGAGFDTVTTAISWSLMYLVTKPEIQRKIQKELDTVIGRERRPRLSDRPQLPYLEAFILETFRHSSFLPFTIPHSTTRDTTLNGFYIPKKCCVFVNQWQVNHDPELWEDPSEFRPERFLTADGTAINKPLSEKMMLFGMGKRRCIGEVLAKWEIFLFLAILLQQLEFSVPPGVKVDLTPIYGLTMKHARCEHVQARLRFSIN
Chain of Cytochrome P450 3A4 (Homo sapiens) (P08684 whole entry, looked up): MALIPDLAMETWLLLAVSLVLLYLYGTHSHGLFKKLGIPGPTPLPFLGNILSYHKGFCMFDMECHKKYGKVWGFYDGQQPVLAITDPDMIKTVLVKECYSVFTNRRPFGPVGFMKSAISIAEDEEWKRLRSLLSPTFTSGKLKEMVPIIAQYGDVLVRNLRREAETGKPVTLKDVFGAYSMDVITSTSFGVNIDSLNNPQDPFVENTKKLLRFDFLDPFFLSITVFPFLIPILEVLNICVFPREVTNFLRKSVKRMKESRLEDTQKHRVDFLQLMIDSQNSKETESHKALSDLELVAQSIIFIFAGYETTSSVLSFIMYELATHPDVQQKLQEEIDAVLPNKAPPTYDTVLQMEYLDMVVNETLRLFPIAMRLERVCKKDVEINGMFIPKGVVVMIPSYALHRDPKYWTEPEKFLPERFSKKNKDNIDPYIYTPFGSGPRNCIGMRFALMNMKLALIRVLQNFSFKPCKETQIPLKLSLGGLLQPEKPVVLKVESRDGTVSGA
Chain of Cytochrome P450 2C9 (Homo sapiens) (P11712 whole entry, looked up): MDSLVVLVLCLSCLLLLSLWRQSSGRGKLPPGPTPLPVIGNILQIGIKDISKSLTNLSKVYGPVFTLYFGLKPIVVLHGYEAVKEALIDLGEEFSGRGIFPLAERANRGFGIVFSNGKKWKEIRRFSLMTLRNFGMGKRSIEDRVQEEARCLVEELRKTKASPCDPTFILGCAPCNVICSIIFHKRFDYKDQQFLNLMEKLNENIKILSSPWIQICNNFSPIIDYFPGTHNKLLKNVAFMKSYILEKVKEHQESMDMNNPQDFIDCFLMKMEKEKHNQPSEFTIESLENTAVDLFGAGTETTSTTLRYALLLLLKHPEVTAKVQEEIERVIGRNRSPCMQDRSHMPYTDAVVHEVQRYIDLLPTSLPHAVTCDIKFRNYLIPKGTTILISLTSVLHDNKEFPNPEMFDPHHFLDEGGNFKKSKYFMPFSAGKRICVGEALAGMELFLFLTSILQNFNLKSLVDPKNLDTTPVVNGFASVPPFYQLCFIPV

O=C(O)CCN(C1(C(=O)NO)CCCC1)S(=O)(=O)c1ccc(Oc2ccc(F)cc2)cc1
Potency [1]: inactive | Potency [2]: inactive | Potency [3]: inactive | Potency [4]: inactive

Cc1c(C)c2c(c(C)c1O)CC[C@@](C)(CCC[C@H](C)CCC[C@H](C)CCCC(C)C)O2
Potency [1]: inactive | Potency [2]: inactive | Potency [3]: inactive | Potency [4]: inactive

CC(CCc1ccccc1)NCC(O)c1ccc(O)c(C(N)=O)c1 (stereo not given)
Potency [1]: inactive | Potency [2]: inactive | Potency [3]: 19.5 µM (active) | Potency [4]: inactive

Clc1nnc(Cl)c2ccccc12
Potency [1]: inactive | Potency [2]: 11.2 µM (active) | Potency [3]: inactive | Potency [4]: inactive

CC(C)=CCC1=C(O)c2ccccc2C(=O)C1=O
Potency [1]: 31.6 µM (active) | Potency [2]: 11.2 µM (active) | Potency [3]: inactive | Potency [4]: inactive

c1ccc(SSc2ccccc2)cc1
Potency [1]: 31.9 µM (active) | Potency [2]: 3.19 µM (active) | Potency [3]: inactive | Potency [4]: inactive

CN(C)CCN1CCN(c2cccc(Cl)c2)C1=O
Potency [1]: inactive | Potency [3]: inactive | Potency [4]: inactive

C=CC(C)(CCC=C(C)C)OC=O (stereo not given)
Potency [1]: 35.6 µM (active) | Potency [3]: inactive | Potency [4]: 31.7 µM (active)

CCCC[P+](C)(CCCC)CCCC
Potency [1]: inactive | Potency [4]: inactive

CCCCCCCCCCCC(=O)OCC(C)OC(=O)CCCCC(=O)O (stereo not given)
Potency [1]: 7.76 µM (active) | Potency [3]: inactive | Potency [4]: 8.71 µM (active)

COc1cc(S(=O)(=O)O)c(C)cc1N=Nc1c(O)ccc2cc(S(=O)(=O)O)ccc12
Potency [1]: 39.9 µM (active) | Potency [3]: inactive | Potency [4]: inactive

CC(=O)OCC=C(C)C
Potency [1]: inactive | Potency [3]: inactive | Potency [4]: inactive

CCCCOC(=O)CO
Potency [1]: inactive | Potency [3]: inactive | Potency [4]: inactive

Cc1cccc(C(=O)O)c1O
Potency [1]: inactive | Potency [3]: inactive | Potency [4]: inactive

CC(C)(C)C1CCC(=O)CC1
Potency [1]: inactive | Potency [3]: inactive | Potency [4]: inactive

CC1=CCC(=C(C)C)CC1
Potency [1]: 39.9 µM (active) | Potency [3]: inactive | Potency [4]: 20 µM (active)

Cc1ccc(-c2ccccc2)cc1
Potency [1]: inactive | Potency [4]: inactive

CCCCCc1ccc(Cl)cc1
Potency [2]: inactive

Nc1nc(N)nc(-c2cc(Cl)ccc2Cl)n1
Potency [1]: inactive | Potency [3]: inactive | Potency [4]: inactive

CCCCCCC1CCCC(=O)O1 (stereo not given)
Potency [1]: 25.2 µM (active) | Potency [3]: inactive | Potency [4]: inactive

COc1cc2nc(N3CCN(C(=O)c4ccco4)CC3)nc(N)c2cc1OC
activity change, negative = inhibition [1]: 1.12% [at 23.6 µM] | activity change, negative = inhibition [3]: -1.36% [at 15.8 µM] | activity change, negative = inhibition [4]: 135% [at 23.6 µM]

COC(C)=O
Potency [1]: inactive | Potency [3]: inactive | Potency [4]: inactive

CC(C)Cn1cnc2c(N)nc3ccccc3c21
activity change, negative = inhibition [1]: -3.29% [at 23.6 µM] | activity change, negative = inhibition [3]: -8.33% [at 15.8 µM] | activity change, negative = inhibition [4]: 54.2% [at 23.6 µM]

O=c1[nH]c(=O)n([C@H]2C[C@H](O)[C@@H](CO)O2)cc1F
Potency [1]: inactive | Potency [3]: inactive | Potency [4]: inactive

OC12N=C(c3ccccc3)SC1Cc1cc(Cl)ccc12 (stereo not given)
Potency [1]: 0.894 µM (active) | Potency [3]: inactive | Potency [4]: 31.7 µM (active)

CCCCCC/C=C\CCCCCCCC(=O)O
Potency [1]: 71 µM (active) | Potency [3]: inactive | Potency [4]: inactive

O=C1OC2(c3ccc(O)cc3Oc3cc(O)ccc32)c2ccc(N=C=S)cc21
Potency [1]: 72.3 µM (active) | Potency [3]: inactive | Potency [4]: inactive

CCn1c2ccccc2c2cc([N+](=O)[O-])ccc21
Potency [1]: inactive | Potency [4]: inactive

COC(=O)c1ccccc1OC
Potency [1]: inactive | Potency [3]: inactive | Potency [4]: inactive

O[C@@H]([C@H](O)[C@H](O)CBr)[C@H](O)CBr
Potency [1]: inactive | Potency [3]: inactive | Potency [4]: inactive

NC(=S)NC(N)=S
Potency [1]: 7.96 µM (active) | Potency [3]: inactive | Potency [4]: inactive

O=S(=O)(O)c1ccc(Nc2nc(Nc3ccc(/C=C/c4ccc(Nc5nc(Nc6ccc(S(=O)(=O)O)cc6)nc(N(CCO)CCO)n5)cc4S(=O)(=O)O)c(S(=O)(=O)O)c3)nc(N(CCO)CCO)n2)cc1
Potency [1]: inactive | Potency [3]: inactive | Potency [4]: inactive

C=Cc1cccc(C)c1
Potency [1]: inactive | Potency [3]: inactive | Potency [4]: inactive

CN1CCN2c3ccccc3Cc3ccccc3C2C1 (stereo not given)
Potency [1]: inactive | Potency [4]: inactive

O=S(=O)(O)c1ccc(N=Nc2c(O)ccc3ccccc23)cc1
Potency [1]: 31.7 µM (active) | Potency [3]: inactive | Potency [4]: 35.6 µM (active)

O=c1c(O)c(-c2ccc(O)cc2O)oc2cc(O)cc(O)c12
Potency [1]: 21.1 µM (active) | Potency [3]: inactive | Potency [4]: inactive

OC1CCCc2ccccc21 (stereo not given)
Potency [1]: inactive | Potency [3]: inactive | Potency [4]: inactive

CCc1cccc(CC)c1NC(=O)CN(CC(=O)O)CC(=O)O
Potency [1]: inactive | Potency [3]: inactive | Potency [4]: inactive

CCCCCCCCCCCCCCCC[N+](C)(C)CC
Potency [2]: inactive

Cc1c2ccccc2c(C)c2c1ccc1ccccc12
Potency [1]: 22.2 µM (active) and 25.2 µM (active) | Potency [3]: inactive | Potency [4]: 22.2 µM (active) and 20 µM (active)

CCC(C)(CCC(C)C)C(=O)[O][Sn]([CH3])([CH3])[O]C(=O)C(C)(CC)CCC(C)C (stereo not given)
Potency [1]: 25.2 µM (active) | Potency [3]: inactive | Potency [4]: inactive

CC(=O)[C@H]1CC[C@H]2[C@@H]3CCC4=CC(=O)CC[C@]4(C)[C@H]3CC[C@]12C
Potency [1]: 22.3 µM (active) and 25.2 µM (active) | Potency [4]: inactive

CC/C=C\CCCCCO
Potency [1]: inactive | Potency [3]: inactive | Potency [4]: inactive

O=C1c2ccccc2C(=O)N1SC1CCCCC1
Potency [1]: 3.99 µM (active) and 7.1 µM (active) | Potency [4]: inactive

CN(C)c1ccc(C(=C2C=CC(=[N+](C)C)C=C2)c2ccc(N(C)C)cc2)cc1
Potency [2]: 11.2 µM (active) and 20 µM (active) and 10.2 µM (active) | Potency [3]: 3.45 µM (active) and 3.47 µM (active) and 2.68 µM (active)
